The nature of test [1]: optical density shifts of acrAB sulA E. coli – strain DRC41, OD650, 48 h, E. coli filamentation inducer project, primary screen (AID 1152).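 Note: E. coli MC1000 strain DRC41 lacking acrAB efflux pump and sulA.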 The conditions noted are these: higher = more signal, called active from +8 up or from −8 down.
The nature of test [2]: probe aLefty1 binding on compound microarray – biochemical, small-molecule microarray, 635/667 nm fluorescence, primary screen (AID 1153).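 Note: score merges spot fluorescence with signal-to-noise ratio from the scanned slide images.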 The conditions noted are these: higher = more signal.
A short description of test [3]: plasmodial surface anion channel blockers, osmotic lysis – cell-based, P. falciparum Indochina, OD700, 1 h, primary screen (AID 1154). The conditions noted are these: P. falciparum Indochina infected RBC osmotic lysis, higher = more signal, called active from +8 up or from −8 down.
The nature of test [4]: plasmodial surface anion channel blockers, osmotic lysis – cell-based, P. falciparum Indochina, OD700, 2 h, primary screen (AID 1155).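 Note: lysis reports solute entry through the parasite surface anion channel PSAC.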 The conditions noted are these: P. falciparum Indochina infected erythrocytes, higher = more signal, called active from +8 up or from −8 down.
Test [5] in a line: changes in parasitized red cell lysis, either direction – P. falciparum Indochina, OD700, 3 h, PSAC antagonist project, primary screen (AID 1156). The conditions noted are these: P. falciparum-infected erythrocytes, osmotic lysis, higher = more signal, called active from +8 up or from −8 down.
A short description of test [6]: plasmodial surface anion channel blockers, osmotic lysis – cell-based, P. falciparum Indochina, OD700, 18 h, primary screen (AID 1157). The conditions noted are these: P. falciparum Indochina infected erythrocytes, osmotic lysis OD700, 18 h; higher = more signal, called active from +8 up or from −8 down.
Test [7] in a line: S6 kinase pathway phospho-S6 level changes – cell-based, A549, cytoblot, luminescence, serum-stimulated, primary screen (AID 1158).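 Note: serum-stimulated A549 lung adenocarcinoma cells; signal is phosphorylated S6 detected by cytoblot immunostaining with HRP secondary.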 The conditions noted are these: 5 h, higher = more signal.
The target in test [8] is NADPH oxidase 2 (Homo sapiens) (UniProt P04839). Briefly: compounds shifting NOX2 Amplex Red fluorescence – cell-based, HEK293-NOX2, PMA-stimulated, NOX inhibitor project, primary screen (AID 1159). Note: test concentration not given here. The conditions noted are these: 45 min, higher = more signal, called active from +8 up or from −8 down.
Sequence of NADPH oxidase 2 (Homo sapiens) (P04839 whole entry, looked up): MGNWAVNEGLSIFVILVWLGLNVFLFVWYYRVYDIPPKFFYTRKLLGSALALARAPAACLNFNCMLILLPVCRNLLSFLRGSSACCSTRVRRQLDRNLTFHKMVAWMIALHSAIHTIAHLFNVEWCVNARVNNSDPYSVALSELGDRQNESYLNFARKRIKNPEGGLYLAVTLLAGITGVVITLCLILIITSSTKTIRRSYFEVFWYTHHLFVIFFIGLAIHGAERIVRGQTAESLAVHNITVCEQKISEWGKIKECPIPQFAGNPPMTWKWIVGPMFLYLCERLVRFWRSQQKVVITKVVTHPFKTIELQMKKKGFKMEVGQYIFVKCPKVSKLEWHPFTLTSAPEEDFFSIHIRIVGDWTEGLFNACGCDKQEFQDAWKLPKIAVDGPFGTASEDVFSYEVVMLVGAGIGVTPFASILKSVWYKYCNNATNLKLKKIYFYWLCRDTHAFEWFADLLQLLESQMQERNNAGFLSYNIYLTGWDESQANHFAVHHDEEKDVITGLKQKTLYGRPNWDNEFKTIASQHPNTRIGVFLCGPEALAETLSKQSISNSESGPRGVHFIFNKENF
Test [9] deals with NADPH oxidase 4 (Homo sapiens) (UniProt Q9NPH5). Description: compounds shifting NOX4 Amplex Red fluorescence – cell-based, HEK293-NOX4, tetracycline-induced, NOX inhibitor project, primary screen (AID 1160). The conditions noted are these: HEK293-NOX4, Amplex Red H2O2 fluorescence, 45 min; higher = more signal, called active from +8 up or from −8 down.
Sequence of NADPH oxidase 4 (Homo sapiens) (Q9NPH5 whole entry, looked up): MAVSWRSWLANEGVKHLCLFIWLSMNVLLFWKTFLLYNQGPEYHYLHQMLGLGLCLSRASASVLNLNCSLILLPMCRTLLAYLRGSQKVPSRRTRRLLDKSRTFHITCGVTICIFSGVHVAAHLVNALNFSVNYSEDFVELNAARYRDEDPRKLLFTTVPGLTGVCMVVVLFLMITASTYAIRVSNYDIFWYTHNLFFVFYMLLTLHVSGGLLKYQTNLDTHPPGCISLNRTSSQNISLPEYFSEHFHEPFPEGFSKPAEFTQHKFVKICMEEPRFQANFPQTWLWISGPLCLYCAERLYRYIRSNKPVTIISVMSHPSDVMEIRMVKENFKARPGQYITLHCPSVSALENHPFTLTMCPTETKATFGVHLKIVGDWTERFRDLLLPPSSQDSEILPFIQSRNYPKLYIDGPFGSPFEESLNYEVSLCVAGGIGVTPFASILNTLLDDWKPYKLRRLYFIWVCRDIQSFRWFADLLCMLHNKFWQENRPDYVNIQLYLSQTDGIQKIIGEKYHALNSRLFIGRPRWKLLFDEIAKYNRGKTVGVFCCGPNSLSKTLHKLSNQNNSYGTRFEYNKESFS
Test [10] addresses NADPH oxidase 5 (Homo sapiens) (UniProt Q96PH1). Description: compounds shifting NOX5 Amplex Red fluorescence – cell-based, HEK293-NOX5, NOX inhibitor project, primary screen (AID 1161). The conditions noted are these: HEK293-NOX5, ionomycin, 45 min, higher = more signal.
Test [11] in a line: compound effects on lung adenocarcinoma cell viability – A549, calcein-AM fluorescence, 48 h, basal, profiling panel (AID 1162). Note: test concentration not given here. The conditions noted are these: higher = more signal.
Test [12] is described as follows: compound effects on differentiated 3T3-L1 adipocyte viability – cell-based, 3T3-L1 adipocytes, calcein-AM fluorescence, 48 h, basal, profiling panel (AID 1163). Note: test concentration not given here. The conditions noted are these: 3T3-L1 adipocytes viability, higher = more signal.
Test [13] can be described thus: compound effects on hepatocellular carcinoma cell viability – HepG2, calcein-AM fluorescence, 48 h, basal, profiling panel (AID 1164). Note: test concentration not given here. The conditions noted are these: higher = more signal.
A short description of test [14]: compound effects on multiple myeloma cell viability – MM1S, calcein-AM fluorescence, 48 h, basal, profiling panel (AID 1165). Note: test concentration not given here. The conditions noted are these: higher = more signal.
The nature of test [15]: calcein-AM signal in unstimulated myeloma cells – cell-based, calcein-AM fluorescence, 48 h, PK04 Diversity Set, profiling panel (AID 1166).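 Note: cells grown under basal conditions without added stimulus; test concentration not given here.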 The conditions noted are these: RPMI8226 myeloma viability, higher = more signal.
A short description of test [16]: JC-1 mitochondrial signal, unstimulated HepG2 cells – cell-based, JC-1 fluorescence, 24 h, 100 nL compound, profiling panel (AID 1167). Note: test concentration not given here. The conditions noted are these: HepG2 mitochondrial potential, higher = more signal.
The nature of test [17]: JC-1 mitochondrial signal, unstimulated adipocytes – cell-based, JC-1 fluorescence, 3T3-L1 adipocytes, 24 h, 100 nL compound, profiling panel (AID 1168). Note: test concentration not given here. The conditions noted are these: JC-1 mitochondrial fluorescence, higher = more signal, called active from +8 up or from −8 down.
A short description of test [18]: JC-1 mitochondrial signal, unstimulated myeloma cells – cell-based, JC-1 fluorescence, RPMI8226, 24 h, 100 nL compound, profiling panel (AID 1169). Note: test concentration not given here. The conditions noted are these: JC-1 mitochondrial potential fluorescence, higher = more signal.
Test [19] in a line: JC-1 mitochondrial signal, unstimulated MM1S myeloma – cell-based, JC-1 fluorescence, 24 h, 100 nL compound, profiling panel (AID 1170). Note: test concentration not given here. The conditions noted are these: MM1S mitochondrial potential, higher = more signal.
Test [20] in a line: resazurin metabolic signal in A549 cells – cell-based, resazurin fluorescence, 24 h, PK04 Diversity Set, profiling panel (AID 1171). Note: test concentration not given here. The conditions noted are these: A549 viability, higher = more signal, called active from +8 up or from −8 down. For orientation: Resazurin is reduced to fluorescent resorufin, in cell work by metabolically active cells.

SMILES strings stand for the structures. The source made the active and inactive calls.

Sequence of NADPH oxidase 5 (Homo sapiens) (Q96PH1 whole entry, looked up): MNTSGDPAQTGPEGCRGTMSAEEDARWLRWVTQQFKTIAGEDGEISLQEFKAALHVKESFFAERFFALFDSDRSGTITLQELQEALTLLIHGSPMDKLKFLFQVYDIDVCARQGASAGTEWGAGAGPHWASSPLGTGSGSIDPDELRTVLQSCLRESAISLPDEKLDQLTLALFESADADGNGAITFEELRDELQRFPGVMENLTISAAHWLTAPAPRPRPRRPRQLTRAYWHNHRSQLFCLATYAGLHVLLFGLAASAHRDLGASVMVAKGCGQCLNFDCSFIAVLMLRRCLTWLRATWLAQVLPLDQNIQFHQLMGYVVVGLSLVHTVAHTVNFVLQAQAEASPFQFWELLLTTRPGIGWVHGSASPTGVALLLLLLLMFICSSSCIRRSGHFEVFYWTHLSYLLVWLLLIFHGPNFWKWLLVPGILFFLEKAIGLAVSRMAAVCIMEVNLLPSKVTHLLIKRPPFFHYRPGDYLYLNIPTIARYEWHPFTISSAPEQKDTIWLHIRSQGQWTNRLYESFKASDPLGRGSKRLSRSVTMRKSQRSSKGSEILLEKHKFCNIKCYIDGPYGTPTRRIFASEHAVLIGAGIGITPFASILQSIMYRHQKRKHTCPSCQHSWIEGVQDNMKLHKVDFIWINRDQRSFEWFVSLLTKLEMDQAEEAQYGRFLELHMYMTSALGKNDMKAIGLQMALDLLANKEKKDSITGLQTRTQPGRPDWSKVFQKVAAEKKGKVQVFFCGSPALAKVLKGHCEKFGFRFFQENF

As for `Cc1ccc(S[C@]2(C(=O)NCC(F)(F)F)CC(=O)N(C3CCCCC3)[C@@H]2c2ccc(CO)cc2)cc1`, the z-score in test [1] was 0.344 (inactive); in [3] it was 1.58 (inactive); in test [4], 0.525 (inactive); in test [5], 0.621 (inactive); in test [6] it was 0.157 (inactive); in test [7], -0.14. Besides, the z-score was -0.941 (inactive) in test [8]; 0.03 (inactive) in [9]; 0.192 in test [10]; 0.815 in test [11]; 0.132 in test [12]; 0.844 in test [13]. The z-score in test [14] was -1.03; in test [15], -0.758; in [16], 1.11; in test [17] it was 0.466 (inactive); in test [18], 0.0558; in test [19], -0.42. In addition, the z-score in test [20] was -0.0508 (inactive). The compound further yielded a composite z-score in test [2] of 0.123.
For the compound `CN(C)C(=O)[C@]1(Cc2ccccc2CN=[N+]=[N-])N=C(c2ccc(OCCCO)cc2)O[C@@H]1c1ccccc1N=[N+]=[N-]`, the z-score was -0.174 (inactive) in [1]; 33.2 (active) in [3]; 30 (active) in test [4]; 2.99 (inactive) in test [5]; 9.81 (active) in [6]; -0.0847 in [7]. The z-score in [8] was -1.25 (inactive); in test [9] it was 0.807 (inactive); in [10], -0.474; in test [11], -0.691; in [12] it was 0.287; in test [13], -0.923. Also, the z-score is -1.33 in test [14]; -2.16 in test [15]; 0.271 in test [16]; 2.38 (inactive) in [17]; -0.997 in test [18]; -1.29 in [19]. For the same compound, the z-score in [20] is -1.42 (inactive). The composite z-score in [2] is 0.413.
Consider `CC(C)CNC(=O)[C@@]1(C)c2ccccc2C(=O)N(Cc2cc(F)cc(C(F)(F)F)c2)[C@H]1c1ccc(CO)cc1`, for which the z-score in test [1] was -0.144 (inactive); in test [3], 2.26 (inactive); in test [4] it was 0.684 (inactive); in [5] it was 0.33 (inactive); in test [6], 0.253 (inactive); in test [7], 0.0857. Moreover, the z-score in test [8] is -0.152 (inactive); in test [9], 0.261 (inactive); in [10], -0.364; in [11], -0.0148; in test [12] it was 1.32; in test [13], -0.49. Besides, the z-score in test [14] is 0.545; in test [15], 0.594; in test [16], 0.455; in [17], -0.175 (inactive); in [18] it was -0.638; in test [19] it was 0.0607. Further, in test [20], the z-score was 0.906 (inactive). This compound also had a composite z-score in test [2] of 0.163.
Consider `CO[C@H]1O[C@H](CO)[C@@H](OC(=O)Nc2ccc(C(F)(F)F)cc2)[C@H](OC(=O)Nc2ccccc2-c2ccccc2)[C@H]1OC(=O)Nc1ccccc1-c1ccccc1`, for which the z-score is -1.16 (inactive) in [1]; 3.1 (inactive) in test [3]; 1.18 (inactive) in test [4]; -2.21 (inactive) in test [5]; 1.16 (inactive) in [6]; -0.413 in test [7]. Also, the z-score is -3.25 (inactive) in test [8]; -1.07 (inactive) in [9]; -0.439 in test [10]; -4.38 in test [11]; 0.158 in test [12]; -5.26 in test [13]. Besides, the z-score in test [14] was -3.52; in test [15], -3.98; in test [16], 0.235; in [17] it was 0.0902 (inactive); in [18], -0.867; in [19], -1.76. Also, in test [20], the z-score is -6.26 (inactive). The compound also gave a composite z-score in test [2] of 0.398.
In the case of `CCOC(=O)C1=CC[C@@H](c2ccc(F)cc2)N(S(=O)(=O)c2ccc(C)cc2)[C@H]1c1ccc([N+](=O)[O-])cc1`, the z-score was 0.251 (inactive) in test [1]; 1.83 (inactive) in test [3]; 1.12 (inactive) in test [4]; -0.186 (inactive) in [5]; 1.22 (inactive) in test [6]; -0.399 in test [7]. For the same compound, the z-score is 1.36 (inactive) in test [8]; 0.856 (inactive) in test [9]; 1.4 in test [10]; -0.606 in [11]; -0.415 in test [12]; -0.661 in test [13]. Also, the z-score in test [14] was -0.724; in test [15], 0.192; in [16], 1.65; in test [17], -0.754 (inactive); in test [18], 0.235; in [19], -0.862. In addition, the z-score in test [20] is 1.8 (inactive). Also, the composite z-score in test [2] was -0.0946.
With `C[C@H]1C2[C@H](Cc3ccccc3)NC(=O)[C@]23C(=O)NCC(=O)N2CCC[C@H]2C(=O)NC/C=C\C/C=C/C3[C@@H]2O[C@]12C` (stereo not given in full), the z-score in [1] was 0.822 (inactive); in [3], -0.0865 (inactive); in [4] it was -0.387 (inactive); in [5], -0.62 (inactive); in [6], -0.113 (inactive); in [7], 0.255. Also, the z-score in test [8] was 0.212 (inactive); in test [9], 1.07 (inactive); in test [10], 0.649; in [11], 0.379; in test [12], 0.491; in test [13], 0.409. Moreover, the z-score in test [14] is 0.163; in test [15], -0.547; in test [16] it was -0.324; in test [17], 0.0628 (inactive); in [18], -1.03; in test [19] it was 0.227. In test [20], the z-score is 0.87 (inactive). Further, the composite z-score in test [2] was -0.193.
`O=C1OCCC=C[C@H]2OC34C=CCN(c5ccc(Cl)cc5)C(=O)[C@H]3N(CCO)C(=O)[C@@H]4C12` (stereo not given in full): the z-score was -0.232 (inactive) in test [1]; 0.773 (inactive) in test [3]; 0.183 (inactive) in test [4]; 0.766 (inactive) in [5]; 0.355 (inactive) in test [6]; -0.509 in test [7]. In addition, the z-score in [8] was 1.69 (inactive); in test [9], -0.0621 (inactive); in test [10], 1.48; in [11], -0.384; in [12], 0.0844; in [13], 0.0509. For the same compound, the z-score in test [14] is 0.739; in [15] it was -0.165; in test [16] it was -0.28; in test [17] it was 0.296 (inactive); in [18], 0.0137; in test [19] it was 1.29. Further, the z-score in test [20] is 0.519 (inactive). In test [2], this compound returned a composite z-score of -0.0501.
In the case of `COCCn1c(C(=O)N2CCCC2)cc2c1C[C@H]1CN(C(=O)c3ccccc3)[C@@](Cc3ccccc3)(C(=O)OC)[C@@H]21`, the z-score in [1] is -0.91 (inactive); in test [3], 1.46 (inactive); in test [4], 0.103 (inactive); in [5], 1.98 (inactive); in test [6] it was 1.01 (inactive); in [7], 1.09. Also, the z-score in [8] is 0.582 (inactive); in [9], -0.6 (inactive); in test [10] it was -3.94; in [11], -1.94; in test [12], -0.239; in test [13] it was -0.768. The z-score in test [14] was 0.0841; in test [15] it was -1.37; in test [16], 0.678; in [17], -0.416 (inactive); in [18], -0.803; in test [19] it was -0.688. In addition, in test [20], the z-score is -0.0413 (inactive). In test [2], this compound came in with a composite z-score of 1.46.

Source of the values: PubChem BioAssay.
